Here are results for ten compounds from paper PMC7826789 (International Journal of Molecular Sciences, 2021).

Some test systems named below: HIPK2; HIPK3; HIPK4; HUNK; ICK; IGF1R; INSRR; INSR; IRAK1; IRAK3; IRAK4; ITK.
Conditions in all cases: Compound Concentration (nM):1000
Another experiment relates to T1, HPK1.
T1 construct: gene MAP4K1

In another experiment the test system is T2, IKK-alpha.
T2 construct: gene CHUK

A further experiment relates to T3, IKK-beta.
T3 construct: gene IKBKB

Another experiment has as its system T4, IKK-epsilon.
T4 construct: gene IKBKE

The subject of experiment [1] is JAK1(JH1domain-catalytic).
In experiment [2] the test system is JAK1(JH2domain-pseudokinase).
Experiment [3] has as its system JAK2(JH1domain-catalytic).
Experiment [4] relates to JAK3(JH1domain-catalytic).
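Also: KINOMEscan scanMAX binding as percent activity remaining versus control; lower means stronger binding.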

On to `NS(=O)(=O)c1ccc(N/N=C2\C(=O)Nc3ccc(-c4cnco4)cc32)cc1` [GW276655], for which the “Percent Control” value is 28% in the experiment with HIPK2; 20% in the experiment with HIPK3; 51% with HIPK4; 100% with HPK1; 61% in the experiment on HUNK; 8.8% with ICK. The “Percent Control” value came out at 83% in the experiment with IGF1R; 55% with IKK-alpha; 76% with IKK-beta; 82% in the experiment with IKK-epsilon; 83% with INSRR; 73% in the experiment on INSR. Also, the “Percent Control” value with IRAK1 is 79%; in the experiment with IRAK3, 100%; with IRAK4, 90%; in the experiment on ITK, 93%; in experiment [1] it was 100%; in experiment [2], 31%. Moreover, the “Percent Control” value was 54% in experiment [3] and 16% in [4].

For `C/C(Nc1ccc(S(N)(=O)=O)cc1)=C1/C(=O)Nc2ccccc21` [GW335962X], the “Percent Control” value in the experiment with HIPK2 is reported as 93%; in the experiment on HIPK3 it was 97%; in the experiment with HIPK4, 84%; with HPK1, 100%; in the experiment with HUNK, 100%; in the experiment on ICK, 92%. Besides, the “Percent Control” value in the experiment with IGF1R stood at 95%; in the experiment on IKK-alpha, 92%; in the experiment on IKK-beta, 100%; in the experiment on IKK-epsilon it was 63%; with INSRR, 100%; in the experiment with INSR, 66%. The “Percent Control” value is 82% in the experiment with IRAK1; 88% in the experiment with IRAK3; 91% in the experiment with IRAK4; 100% in the experiment on ITK; 100% in experiment [1]; 61% in [2]. In addition, the figures for the “Percent Control” value in experiment [3] and in experiment [4] were 73% and 52%, respectively.

On to `COc1cc(C=NNc2ncnc3c2cnn3-c2ccccc2)ccc1O` [GW513184X], for which the “Percent Control” value in the experiment on HIPK2 is on record as 91%; in the experiment with HIPK3, 75%; in the experiment on HIPK4 it was 67%; in the experiment on HPK1 it was 100%; with HUNK, 58%; in the experiment on ICK, 91%. The “Percent Control” value in the experiment on IGF1R, in the experiment with IKK-alpha, with IKK-beta, in the experiment with IKK-epsilon, in the experiment with INSRR and in the experiment with INSR was 100% throughout. The “Percent Control” value is 43% with IRAK1; 28% in the experiment on IRAK3; 72% in the experiment on IRAK4; 100% with ITK; 100% in experiment [1]; 84% in [2]. For the same compound, the “Percent Control” value in experiment [3] is recorded as 72%; in experiment [4], 81%.

Regarding `Cl.c1ccc(Cc2nc3ccc(Nc4ncnc5ccccc45)cc3[nH]2)cc1` [GR269666A], the “Percent Control” value came to 100% with HIPK2; 100% in the experiment on HIPK3; 100% in the experiment on HIPK4; 98% in the experiment with HPK1; 100% in the experiment on HUNK; 100% with ICK. In addition, the “Percent Control” value with IGF1R, in the experiment with IKK-alpha, in the experiment with IKK-beta, in the experiment on IKK-epsilon, in the experiment with INSRR and in the experiment on INSR was 100% throughout. In addition, the “Percent Control” value in the experiment on IRAK1 was 100%; in the experiment with IRAK3, 100%; with IRAK4, 100%; in the experiment with ITK it was 100%; in [1], 100%; in experiment [2], 88%. Besides, the “Percent Control” value in [3] and in experiment [4] was 100% in each case.

For `CCc1ccc(Oc2nccc(-c3c(-c4ccc(F)cc4)ncn3C3CCNCC3)n2)cc1` [SB-242719], the “Percent Control” value was found to be 92% in the experiment on HIPK2; 100% in the experiment on HIPK3; 100% with HIPK4; 54% in the experiment with HPK1; 86% in the experiment on HUNK; 100% in the experiment on ICK. Further, the “Percent Control” value is 97% in the experiment with IGF1R; 99% with IKK-alpha; 100% in the experiment with IKK-beta; 56% in the experiment with IKK-epsilon; 100% in the experiment with INSRR; 77% in the experiment with INSR. Further, the “Percent Control” value is 95% in the experiment on IRAK1; 95% with IRAK3; 88% with IRAK4; 100% in the experiment on ITK; 95% in experiment [1]; 100% in experiment [2]. The “Percent Control” value in experiment [3] came out at 90%; in experiment [4], 100%.

For `Cl.O=C(Nc1ccc(Oc2ccc3[nH]c(NC(=O)c4ccccc4)nc3c2)cc1)Nc1cc(C(F)(F)F)ccc1F` [GW709042A], the “Percent Control” value came out at 98% in the experiment on HIPK2; 100% in the experiment with HIPK3; 13% with HIPK4; 75% with HPK1; 90% in the experiment on HUNK; 100% in the experiment on ICK. In addition, the “Percent Control” value with IGF1R was found to be 100%; in the experiment on IKK-alpha, 75%; with IKK-beta, 100%; in the experiment on IKK-epsilon it was 86%; in the experiment with INSRR it was 100%; in the experiment on INSR, 85%. The “Percent Control” value was 89% in the experiment on IRAK1; 100% with IRAK3; 86% in the experiment on IRAK4; 100% in the experiment with ITK; 99% in experiment [1]; 96% in [2]. Also, the “Percent Control” value in [3] worked out at 100%; in experiment [4] it was 77%.

Take `COc1ccc2cc(-c3c(-c4ccncc4)nc(-c4ccc(S(C)(=O)=O)cc4C)n3C)ccc2c1` [SB-633825]: the “Percent Control” value in the experiment with HIPK2 stood at 82%; in the experiment on HIPK3 it was 70%; with HIPK4 it was 63%; with HPK1, 85%; in the experiment with HUNK, 100%; in the experiment on ICK, 69%. Moreover, the “Percent Control” value in the experiment on IGF1R was 79%; in the experiment with IKK-alpha it was 57%; with IKK-beta, 66%; in the experiment on IKK-epsilon it was 82%; in the experiment on INSRR, 89%; in the experiment with INSR, 100%. Besides, the “Percent Control” value is 68% with IRAK1; 75% with IRAK3; 81% with IRAK4; 60% with ITK; 100% in experiment [1]; 75% in experiment [2]. Moreover, the “Percent Control” value in experiment [3] worked out at 72%; in experiment [4], 63%.

In the case of `COc1ccccc1-c1cc(/C=C2\C(=O)Nc3ncc(Br)cc32)cc(Br)c1O` [GW442130X], the “Percent Control” value in the experiment with HIPK2 worked out at 100%; with HIPK3 it was 100%; in the experiment with HIPK4, 92%; with HPK1 it was 99%; in the experiment on HUNK, 69%; in the experiment with ICK it was 81%. Moreover, the “Percent Control” value in the experiment on IGF1R is 100%; in the experiment on IKK-alpha, 100%; in the experiment on IKK-beta it was 100%; in the experiment on IKK-epsilon, 100%; in the experiment on INSRR, 100%; in the experiment with INSR, 87%. Also, the “Percent Control” value is 74% in the experiment on IRAK1; 100% in the experiment on IRAK3; 85% in the experiment with IRAK4; 100% in the experiment with ITK; 100% in experiment [1]; 100% in [2]. Further, the “Percent Control” value was 82% in experiment [3] and 55% in [4].

For the compound `COc1cc(C)c(N(C)C(=O)CN(C)C)cc1Nc1nc(Nc2cccc(F)c2C(N)=O)c2cc[nH]c2n1` [GSK2219385], the “Percent Control” value was determined as 100% with HIPK2; 100% with HIPK3; 100% with HIPK4; 100% in the experiment on HPK1; 100% with HUNK; 89% in the experiment on ICK. The “Percent Control” value is listed as 7.7% in the experiment on IGF1R; 100% in the experiment with IKK-alpha; 100% with IKK-beta; 61% with IKK-epsilon; 2.9% in the experiment with INSRR; 4.3% in the experiment on INSR. Besides, the “Percent Control” value in the experiment on IRAK1 is 95%; in the experiment on IRAK3, 97%; with IRAK4, 95%; with ITK, 99%; in experiment [1], 88%; in experiment [2], 81%. Further, the “Percent Control” value in [3] came out at 100%; in experiment [4] it was 92%.

In the case of `COC(=O)Nc1nc2ccc(Oc3ccc(NC(=O)Nc4cc(C(F)(F)F)ccc4F)cc3)cc2s1.Cl` [GW693917A], the “Percent Control” value with HIPK2 is 88%; in the experiment on HIPK3, 94%; in the experiment on HIPK4 it was 10%; in the experiment with HPK1, 51%; in the experiment on HUNK, 100%; with ICK, 78%. For the same compound, the “Percent Control” value in the experiment with IGF1R was 100%; with IKK-alpha, 86%; in the experiment with IKK-beta it was 100%; with IKK-epsilon it was 71%; with INSRR, 100%; with INSR, 68%. Moreover, the “Percent Control” value was 97% in the experiment on IRAK1; 100% with IRAK3; 90% with IRAK4; 74% with ITK; 71% in [1]; 80% in experiment [2]. Besides, the “Percent Control” value in experiment [3] is given as 57%; in experiment [4] it was 61%.
